Assay results from PubChem BioAssay AID1578 (Sanford-Burnham Center for Chemical Genomics, 2009).
Among all 290,000 compounds or so, about 3,000 (1%) were called active. The full list was thinned out, with actives kept by preference. Unmarked numbers belong to inactive results. Rule as the data show it: active = inhibition mostly above about 36% (no sharp cut-off); inactive = mostly below about 34%.

Experiment: inhibition of NOD1-driven NF-kB reporter – cell-based, luminescence, uHTS, primary screen (AID 1578);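 also: HEK-293T reporter cells stimulated with the NOD1 agonist gamma-tri-DAP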
Conditions: NOD1-driven NF-kB luciferase reporter cells, at 4 µM, hits give high values

| Structure (SMILES) | inhibition |
| --- | --- |
| CSc1ccccc1NC(=O)c1ccc(CN2CCOCC2)cc1 | -18.3% |
| CCC(=O)Nc1cc2c(C)cc(=O)oc2cc1C | -1.6% |
| CS(=O)(=O)c1nc(-c2ccccc2)cc(C(F)(F)F)n1 | -5.3% |
| CC(C)(C)S(=O)(=O)/C(C#N)=N/Nc1ccc(Cl)cc1 | 4.5% |
| CCOCCCNC(=S)NNC(=O)CCn1nc(C)c(Br)c1C | -19.5% |
| Cc1onc(-c2ccccc2)c1C(=O)c1c[nH]c(C(=O)NCCCN2CCOCC2)c1 | -7.9% |
| CC(=O)Nc1ccc(NC(C)=C(C#N)C#N)cc1 | -12.5% |
| CCOC(=O)N1CCN(C(=O)c2ccc(CSc3ccc(Cl)cc3)cc2)CC1 | 62.9% (active) |
| CC[n+]1c(-c2ccccc2)csc1Nc1c(C)n(C)n(-c2ccccc2)c1=O | -17.7% |
| COc1ccccc1N1CCN(C(=O)CSc2nc3ccccc3nc2N2CCCCC2)CC1 | 8.8% |
| COc1ccc(C(=O)/C=C/C(=O)N(CC(=O)NC2CCCCC2)CC2CCCO2)c(O)c1 (configuration not stated) | 68.4% (active) |
| NNc1nc(C(F)(F)F)nc2ccccc12 | -7.9% |
| CSCCC(NC(=O)c1cccc(C)c1)C(=O)O (configuration not stated) | 2% |
| Cc1[nH]n(-c2ncc(-c3ccccc3)s2)c(=O)c1C(c1ccc(Br)cc1)C(C#N)C#N (configuration not stated) | 32.7% |
| Brc1cc(Br)c2nc3c(cc2c1)CCC3 | -13.3% |
| CCOC(=O)N(NC(=O)C(O)(c1ccccc1)c1ccccc1)c1ccccc1 | -25.2% |
| CCOC(=O)c1cnn(-c2ccccc2)c1-n1cccc1C(=O)C(=O)N(CC)CC | 42.8% (active) |
| CCCCCNC(=O)C(=O)C1C(=O)Nc2ccccc21 (configuration not stated) | 0.6% |
| O=C(N/N=C/c1ccccc1Br)C1CC1 | -25.3% |
| O=C(Nc1nc2ccccc2n1CCOc1ccccc1)c1ccco1 | 35.8% |
| Cc1cccc(CN2CCc3c([nH]c4ccccc34)C2)c1 | -0.6% |
| CC1C=CCC2C(=O)N(c3cccc(C(=O)Nc4ccc(Br)cc4)c3)C(=O)C12 (configuration not stated) | -16.6% |
| Cc1ccc(C)c(OCC(=O)Nc2ccc(S(=O)(=O)Nc3ncccn3)cc2)c1 | -12.1% |
| Cc1ccc(NC(=O)C(=O)NCc2ccccn2)cc1 | -47.6% |
| Cc1ccc(C2(C)NC(=O)N(CC(=O)Nc3cc(S(=O)(=O)N(C)C)ccc3C)C2=O)cc1 (configuration not stated) | -19.4% |
| CCCC(=O)C1=C(O)C(C(=O)OC)C(C)(C)CC1=Nc1ccccc1 (configuration not stated) | -9.6% |

| Structure (SMILES) | inhibition |
| --- | --- |
| O=C(NCc1ccccc1)C1CCCC1 | 67.7% (active) |
| COc1ccc(-n2nc3c(c2NC(=O)CCCl)CSC3)cc1 | 1.9% |
| O=C(NNC(=O)c1ccccn1)c1cccc([N+](=O)[O-])c1 | -43.1% |
| CCCn1c(=N)n(CC(O)c2ccco2)c2ccccc21 (configuration not stated) | 1.5% |
| C/C(=N\NC(=O)c1nn(C)cc1Br)c1ccncc1 | -3.7% |
| COc1ccc(COc2cc(-c3cccc(OC)c3)nc3ccc(NC(=O)c4ccc(OC)cc4)cc23)cc1 | 41.3% |
| S=c1sc2c(N3CCOCC3)ncnc2n1-c1ccccc1 | 9% |
| CCc1nnc(NS(=O)(=O)c2ccc(NC(=S)NC(=O)c3ccc(OC)c(OC)c3)cc2)s1 | -10.1% |
| Cc1ccc(C)c2sc(NC(=O)CN3C(=O)CCC3=O)nc12 | 14.9% |
| O=C(CCl)Nc1ccc(-c2ccccc2)cc1 | 78.6% (active) |
| CCOC(=O)CC1C(=O)NCCN1c1nc2ccc(C)cn2c(=O)c1/C=C1\SC(=S)N(C(C)CC)C1=O (configuration not stated) | 20.6% |
| CCCS(=O)(=O)Nc1cc(C(F)(F)F)ccc1OCCOC | -0.9% |
| Cc1nc(N2CCOCC2)nc(OCCN(C)C)c1[N+](=O)[O-] | -6.3% |
| CCOC(=O)c1cnn(-c2ccccc2)c1-n1cccc1C(=O)C(=O)Nc1ccccc1 | -28.7% |
| COc1ccc(CCn2c(C)cc(C(=O)CCl)c2C)cc1OC | 59.7% (active) |
| COc1ccc(-c2ccc3ccccc3n2)cc1 | -47% |
| Cc1ccc2nc(/C(C#N)=C\c3ccc([N+](=O)[O-])o3)[nH]c2c1 | 0.5% |
| CC(C)c1cc(C(=O)N/N=C/c2c[nH]c3ccccc23)n[nH]1 | -15.2% |
| CC1CCc2nc(/C(C#N)=C/c3ccncc3)sc2C1 (configuration not stated) | 64.3% (active) |
| Cc1nn(-c2nc3ccccc3[nH]2)c(=O)c2ccccc12 | 94.4% (active) |
| Cc1nnc(NC(=O)CCS(=O)(=O)Cc2ccccc2)s1 | -5.2% |
| C/C(=N\NC(=O)c1ccc(-c2ccccc2)cc1)c1ccco1 | -46.6% |
| O=C(NCCc1c[nH]c2ccccc12)c1ccc([N+](=O)[O-])cc1 | -37.7% |
| Cc1nnc(NC(=O)c2c(-c3ccccc3)noc2C)s1 | -0.4% |
| Cc1ccc2cc(C#N)c(NCc3ccco3)nc2c1 | -2.1% |
| ClCc1cc2ccccc2nc1Cl | -27% |

| Structure (SMILES) | inhibition |
| --- | --- |
| CN1CCCN(C(=O)/C=C/c2ccc(F)cc2)CC1 | -22.5% |
| O=C(NNC1=NCCC1)c1ccc(Br)cc1 | 6.7% |
| Cc1cc(C)n(NC(=S)NC2CCCC2)c(=O)c1C#N | -10.5% |
| COc1cc(CNC2CCCCCCC2)ccc1OCC(N)=O | -34.5% |
| O=S(=O)(C/C(=C/CO)S(=O)(=O)c1ccccc1)c1ccccc1 | 100% (active) |
| COc1ccc(C2(O)CCN(C(=O)NC3CCCCC3)CC2)cc1 | -14.2% |
| COc1ccc2nc(N/C(N)=N/C(=S)Nc3ccccc3)nc(C)c2c1 | 29.9% |
| COc1cc(OC)c(NC2c3ccccc3C(=O)N2c2cc(C)ccn2)cc1Cl (configuration not stated) | -37.7% |
| Cc1[nH]nc2c1C(c1ccsc1)C(C#N)=C(N)O2 (configuration not stated) | -7.7% |
| CC(C)c1nc2ccccc2n1CC(O)COC1CCCCC1 (configuration not stated) | -23.2% |
| CCCCc1oc2ccccc2c1C(=O)c1cc(I)c(OCCN(CC)CC)c(I)c1 | -7.6% |
| Cc1cc(Cl)ccc1OC(C)C(=O)Nc1ccc(C(=O)Nc2ccccc2C(=O)O)cc1 (configuration not stated) | 82.7% (active) |
| CC(C)[C@H](NC(=O)N1CCn2c1nc1ccccc12)C(=O)N[C@@H](C(=O)O)c1ccccc1 | 1.1% |
| CCOC(=O)CNC(=O)C1Cc2ccccc2CN1S(=O)(=O)c1cccs1 (configuration not stated) | -33% |
| O=c1oc2ccccc2cc1-c1cn2cccnc2n1 | -55.7% |
| CC1(C)CC(N2CCCC2)=CC(=[N+]2CCCC2)C1 | 27.8% |
| Cc1nn(-c2ncc(C(F)(F)F)cc2Cl)c(=O)n1-c1c(F)cccc1F | -38.4% |
| CN(c1ncnc(N)c1[N+](=O)[O-])C1CCS(=O)(=O)C1 (configuration not stated) | 58% (active) |
| COc1ccc(NC(=O)C2=CC(c3ccco3)=NS(=O)(=O)N2C)cc1OC | -21.6% |
| CCOC(=O)Cc1ccc(NC(=O)c2ccccc2Br)cc1 | -20.3% |
| CC(C)(CO)NS(=O)(=O)c1ccc2c(c1)oc(=O)c1cc(S(=O)(=O)NC(C)(C)CO)ccc12 | -6.5% |
| COc1ccc(-c2nc(CN3CCC(C(=O)N4CCOCC4)CC3)c(C)o2)cc1OC | -6.6% |
| CCOC(=O)C1=C(C(F)(F)F)Nc2ncnn2C1c1cc(OC)ccc1OC (configuration not stated) | 10.8% |
| Cc1cccc(N(C(=O)CNC(=O)c2ccco2)C(C(=O)NC2CCCC2)c2ccncc2)c1 (configuration not stated) | -12.6% |
| O=C(CCS(=O)(=O)c1cc2c(cc1Cl)NC(=O)CO2)NCc1ccccc1 | 95% (active) |
| CCOc1ccc(NC(=O)CCNS(=O)(=O)c2ccc3c(c2)oc(=O)n3C)cc1 | -14.8% |

| Structure (SMILES) | inhibition |
| --- | --- |
| CC1=CN2C(=N)/C(=C/c3ccc(C)o3)C(=O)N=C2S1 | -39.8% |
| O=C(O)CSCC(=O)N1N=C2/C(=C/c3ccccc3)CCCC2C1c1ccccc1 (configuration not stated) | -13.2% |
| CC(C)Cn1c(=O)c(C(=O)Nc2ccccc2S(N)(=O)=O)c(O)c2ccccc21 | -2.7% |
| c1ccn2cc(-c3ccc4c(c3)OCCO4)nc2c1 | 45.8% (active) |
| O=C(Nc1ccc(C(=O)N2CCOCC2)cc1)Nc1cccc(Cl)c1 | -21.7% |
| Cc1ccc(C(=O)CSc2nnc3ccccn23)c(C)c1 | 18.8% |
| COc1ccc(C2CC(c3cccs3)=NN2c2nc(-c3ccccc3)cs2)cc1OC (configuration not stated) | -16.1% |
| CCc1ccc(NC(=O)CSc2nnc(-c3n[nH]c4ccccc34)n2-c2ccccc2)cc1 | 6% |
| CCN1CCN(C(c2cccs2)C(C)NC(=O)C(=O)N2CCCCC2)CC1 (configuration not stated) | -23.8% |
| CC(C1CC1)N(Cc1ccccc1)C(=O)NC(=O)c1ccc(F)cc1 (configuration not stated) | -23.2% |
| N#C/C(=C\c1ccc(Sc2nc3ccccc3[nH]2)o1)c1ccccc1 | 65.2% |
| Cc1ccc(SCC(=O)Nc2cc([N+](=O)[O-])ccc2O)cc1 | 77.2% (active) |
| COc1ccc2nc(C)c(C(N)=O)cc2c1 | 5.9% |
| CC(C)c1ccc2c(c1)C1Cc3ccccc3C1N2 (configuration not stated) | -15.3% |
| Cc1ccc(OCC(=O)NNc2c3ccccc3nc3ccccc23)cc1 | 52.5% |
| Cc1ccccc1S(=O)(=O)Cc1ccc(C(=O)NCCCN2CCN(C)CC2)o1 | -8.5% |
| O=C(NCc1ccccc1)C1=C[C@H](c2csc3ccccc23)C[C@H](OCc2ccc(CO)cc2)O1 | -5.8% |
| O=C1NC(=O)/C(=C\c2ccc(OCc3cccc(C(=O)O)c3)c(Cl)c2)N1 | -17.1% |
| Cc1cc(CN(C)C(=O)c2cc(COc3ccc4ncccc4c3)on2)on1 | 13.2% |
| CCCN1C(=O)/C(=C/c2c(N3CCNC(=O)C3CC(=O)OCC)nc3c(C)cccn3c2=O)SC1=S (configuration not stated) | -1% |
| COc1ccc(N(C(=O)c2ccco2)C(C(=O)NC2CCCC2)c2cccs2)c(OC)c1 (configuration not stated) | -2.6% |
| COc1cccc(C(=O)Nc2ccc(S(=O)(=O)Nc3nccc(C)n3)cc2)c1 | -16.6% |
| CC(=O)c1cn(CC(=O)Nc2ccccc2F)c2ccccc12 | 14.5% |
| Nc1cc(-c2ccc(Br)cc2)nc2cc(-c3ccccc3)nn12 | -10.5% |
